The values below come from the supplement of paper PMC6555819.

In the experiment the test system is VDR:RXRa (NR concentration 270 nM, RXRa partner concentration 90 nM). Briefly: PBM binding z-score (relative to random genomic background probes); higher = stronger binding; sequences stand for … in GC…GCGATTGACAGCGTAGAATGAAGG
The method, then: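 Protein-binding microarray (Agilent 4x180K custom design, double-stranded 60-nt probes: 5' GC cap, 34-nt variable region, 24-nt constant primer region; full probe sequence given). Purified or IVT nuclear receptor:RXRα heterodimers (3:1 NR:RXRα, mostly 270:90 nM) or homodimers were incubated for 1 h in PBS with 2% milk and no ligand, then detected with Alexa488 antibodies. Fluorescence from o1-orientation probes (~5 replicates averaged) was converted to z-scores against 500 random hg19 background probes. Variable regions are seed direct-repeat (DR0–DR5) sites, all their single-nucleotide variants and half-site ablations.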
As for GGAACGAGGGCATTCGAGTTGATAGGATGGCGAT, the PBM binding z-score was 3.74.
The value for ATCTCTAGGTATAAGTTCAGTGAATCCCGAGGAT was 0.837.
The value for ATCGAAAGGTCGACGAGGTGAGTATACACCGTTT was 5.23; that for CAAACTAGGTCAAGGTCAAAGCCGGTTTGTGCCA was 4.95; that for GCTGCTAGGTCAACTGATGGACAGCTAAAGCTCG was 1.27.
The value for CGAACTAGGTCAAAGACAGTGAATCTCCGCACGC was 1.36; that for GCTCGCAGGCCATTTGGGTCACTCAATGACGGGC was 0.783.
GCCATTAGTTGAAAGGGCAACCGAATGATTCTCG showed a PBM binding z-score of 0.274.
As for AGTCAAAGTTCACTGGGTAACGTAAGATTCAGCT, the PBM binding z-score is 4.34.
The value for TCTTGTAGATCAGCAGGTTGAGAAAGCTGGCCAA was 0.543; that for CATACAGGGTCAGCTAGGTCAGAGTAGGGACGGC was 5.76; that for TCATATAGGTAAAGGTCAAAGTCGAACGATATGA was 4.77.
Then AGAATGAGGTTATTAAGATTAGGGAATTGCGGTC, with 1.29; and CCTAGTAGTTGACCATAAGGGCAACCGAAGCTCG, with 0.633.
Then CCTGCTAGGTCATGGTCTGCTAATCTACAGTATG, with 1.58.
As for TCGAGTAGGTTAGTCGGGGCATTCAGCCAACATA, the PBM binding z-score was 2.07.
In the case of CCTAGTTGGTCAGGAGGTCACCCACCGGATATGA, the PBM binding z-score was found to be 3.66.
Regarding CCTATTAATTGACCATAAGGGCAACCGAAGCTCG, the PBM binding z-score stood at 0.371.
CAAACTAGGTCAAGGTCAAAATCGGTTTGTGCCA: the PBM binding z-score is 4.7.
Then ACAGACAGGCGAGTGAAGGTAACTCAGCTGGACG, with -0.451; and AGAATGAAGTTAAGATCAGGGAAACAGAATACAT, with -0.31; and TTTTGTAGATCAAGCAGGTTAAGAAAGCCTGAGT, with 0.649.
The value for GCTGCAAGGTCAGGTTGGTCAGCTAACGGGTACG was 2.81; that for AATACAGGGTCACTAGGCCAGAGCAGGTACGAAT was 4.03.
Then TCAGACAGGTGAGGGTAACTCAGGTACGCAGTCG, with 0.677; and CCTTACGGGCCAAGGTTATAGCACGGGTGGTACG, with -0.139.
In turn, CCAGACAGGTAAGAAGGTAACTCAGCCTCGATTA returned a PBM binding z-score of 0.00354.
The value for CGTCCAAGGTCAATGCTACGTCAGTGAAAGCATT was 3.53.
The value for CAGCCTAGGTCAGGGCCAGTATCGGAGGAACGTT was -0.0138.
The value for ATCTCTAGGTAAAAGTTCATTGAATCCCGAGGAT was 2.82.
GCATATAGGAAATACAAGGTGAAAGTCCGATTGT returned a PBM binding z-score of -0.189.
The value for TCTCGGAGGACACGAAATGTCAGAGCTCGACATC was 0.0899; that for CCTAGCAGGCCAATCTGGGTAACTCAAGGCTTGA was -0.773; that for TCAGCCAGGTGAAGGTAACTCAGGTACGCAGTCG was 0.261.
The value for AGAACGAAGGCACGCTGAGTTGATAGCAGAGTAG was -0.487; that for CCAACTGGGCCATCAGGTCATTGATATCAACGTT was 1.98; that for GGAACGAGGCCAAGTTGATAGCAGAGTTTGATGG was -0.548.
Then CCTCGGAAGACAGAAGGTCAGAGCTGTCCGCTTT, with 1.01; and ACTTACGGGTCAACGAGGTTATAACACGCGTATA, with 7.9.
Sequence AGAATGAGGTTATACGTAGAGCAGGGAAGAAAGT returned a PBM binding z-score of 1.23.
